We go through 5 compounds from paper PMC7826789 (International Journal of Molecular Sciences, 2021).

On to `CC(C)COC(=O)c1ccc2c(c1)/C(=C/Nc1ccc(S(N)(=O)=O)cc1)C(=O)N2` [GW416981X], for which the Kinases covered result with IKKE is reported as “IKKE”.

Turning to `CNC(=O)c1c(F)cccc1Nc1nc(Nc2cc3c(cc2OC)CCN3C(=O)CN(C)C)nc2[nH]ccc12` [GSK1838705], in the test on IRR, the Kinases covered result is listed as “IRR”.

As to `CN(C)C(=O)/C(C#N)=C/c1ccc(-c2nc3cnc4[nH]ccc4c3n2C2CCCCC2)o1` [FM-381], the figures for the Kinases covered result with JAK1 and in the test on JAK3 were “JAK1” and “JAK3”, respectively.

As for `C[C@@H]1CCN(C(=O)CO)C[C@@H]1N(C)c1ncnc2[nH]ccc12` [PFE-PKIS 34], the Kinases covered result in the test with JAK3 is recorded as “JAK3”.

`Cc1cc(NC(=O)c2cccc(NC(=O)/C=C/CN(C)C)c2)ccc1Nc1nccc(-c2cccnc2)n1` [JNK-IN-7]: the Kinases covered result is “JNK1” in the test on JNK1 and “JNK2” with JNK2.
